# From the supplement of paper PMC6607015
# Structures can show the parent of a compound that is named as a salt.
# Legend:
# Settings in all cases: compound concentration in added solution (µM; 5 µl added to 20 µl cells): 10; 18 h
# A431 [1] = assay: LBPA endosome anti-LBPA integrated intensity (sum per cell), Z-score; higher = more LBPA staining
# Method in brief: (§1)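 HeLa MZ or A431 cells (3,500/well in 20 µl) were seeded onto 5 µl of 10 µM compound solution in duplicate 384-well imaging plates, incubated 18 h, then fixed in 4% PFA. Cells were stained with 6C4 anti-LBPA antibody, filipin, propidium iodide and CellTracker green, and four 20× images were taken per well. MetaXpress segmentation gave per-cell integrated LBPA or filipin intensity, either whole-cell or within LBPA endosomes. Values are Z-scores normalised in AcuityXpress.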
# HeLa MZ [2] = assay: as above
# Method in brief: as §1
# A431 [3] = assay: whole-cell filipin (free cholesterol) integrated intensity, Z-score; higher = more cholesterol staining
# Method in brief: as §1
# HeLa MZ [4] = assay: as above
# Method in brief: as §1
# A431 [5] = assay: filipin (cholesterol) integrated intensity within LBPA endosomes, Z-score; higher = more cholesterol in LBPA endosomes
# Method in brief: as §1
# HeLa MZ [6] = assay: as above
# Method in brief: as §1
Structure (SMILES),LBPA endosome anti-LBPA integrated intensity (z-score) (A431 [1]),LBPA endosome anti-LBPA integrated intensity (z-score) (HeLa MZ [2]),whole-cell filipin (z-score) (A431 [3]),whole-cell filipin (z-score) (HeLa MZ [4]),filipin (z-score) (A431 [5]),filipin (z-score) (HeLa MZ [6])
CC(C)COCC(CN(Cc1ccccc1)c1ccccc1)N1CCCC1 (stereo not drawn) [Bepridil hydrochloride],1.46,1.74,-0.0149,-0.717,2.11,0.331
CCCOc1ccccc1-c1nc2[nH]nnc2c(=O)[nH]1 [Zaprinast],-0.577,-0.755,-0.471,0.00218,-0.519,-0.401
CC(C)(C)NC[C@H](O)c1ccc(O)c(CO)c1 [Levalbuterol hydrochloride],-0.401,-1.22,0.171,-0.774,-0.471,-0.476
NCCCC[C@H](N[C@@H](CCc1ccccc1)C(=O)O)C(=O)N1CCC[C@H]1C(=O)O [Lisinopril],-0.555,-0.949,-0.886,-0.862,-0.636,-0.71
COc1cnc(NS(=O)(=O)c2ccc(N)cc2)nc1 [Sulfameter],-0.428,-0.0725,-0.426,-0.359,-0.447,-0.542
C[N+]1(C)CCC(OC(=O)C(O)(c2ccccc2)C2CCCC2)C1 (stereo not drawn) [Glycopyrrolate],-0.432,-0.329,-0.296,-0.075,-0.498,-0.443
CCCCOc1ccc(OCCCN2CCOCC2)cc1 [Pramoxine hydrochloride],-0.284,1.34,0.443,2.25,-0.151,0.197
NC(=O)c1ccc[n+]([C@@H]2O[C@H](COP(=O)([O-])OP(=O)(O)OC[C@H]3O[C@@H](n4cnc5c(N)ncnc54)[C@H](O)[C@@H]3O)[C@@H](O)[C@H]2O)c1 [Nadide],-0.373,-0.766,-0.714,-0.46,-0.413,-0.768
C[C@H](CCC(=O)O)[C@H]1CC[C@H]2[C@@H]3CC[C@@H]4C[C@H](O)CC[C@]4(C)[C@H]3CC[C@]12C [Lithocholic acid],-0.507,-0.5,-0.232,0.929,-0.446,-0.289
C[C@H]1NC(=O)NC1=O [Methylhydantoin-5-(D)],-0.487,-0.363,-0.289,-0.267,-0.458,-0.381
Cc1cccc(Nc2ccccc2C(=O)O)c1C [Mefenamic acid],-0.573,-1.34,-0.793,-0.4,-0.497,-0.72
COC(=O)C1=C(C)NC(C)=C(C(=O)OCCN(C)Cc2ccccc2)C1c1cccc([N+](=O)[O-])c1 (stereo not drawn) [Nicardipine hydrochloride],1.9,0.904,1.24,-0.142,1.79,0.881
CCN1CCCC1CNC(=O)c1cc(S(=O)(=O)CC)c(N)cc1OC (stereo not drawn) [Amisulpride],-0.554,-0.244,-0.77,-0.754,-0.543,-0.453
Clc1cccc(Cl)c1NC1=NCCN1 [Clonidine hydrochloride],-0.318,-0.0581,-0.585,-0.0901,-0.436,-0.268
CCOc1cc(CC(=O)N[C@@H](CC(C)C)c2ccccc2N2CCCCC2)ccc1C(=O)O [Repaglinide],-0.598,-1.05,0.149,0.153,-0.42,-0.591
CSc1ccc2c(c1)C(N1CCN(C)CC1)Cc1ccccc1S2 (stereo not drawn) [Methiothepin maleate],3.25,1.9,0.963,0.218,3,2.66
CN(C)C(=N)NC(=N)N [Metformin hydrochloride],-0.525,-0.838,-0.902,-0.3,-0.437,-0.498
N=C(NCCCCCCNC(=N)NC(=N)Nc1ccc(Cl)cc1)NC(=N)Nc1ccc(Cl)cc1 [Chlorhexidine],-0.526,-0.794,-1.08,-1.91,-0.271,-0.107
CCOC(=O)C1=C(C)NC(C)=C(C(=O)OC)C1c1cccc([N+](=O)[O-])c1 (stereo not drawn) [Nitrendipine],-0.341,0.238,-0.283,0.00443,-0.327,-0.297
OC(Cn1cncn1)(Cn1cncn1)c1ccc(F)cc1F [Fluconazole],-0.239,0.69,-0.0365,0.704,-0.366,-0.348
CN(C)[C@@H]1C(O)=C(C(N)=O)C(=O)[C@@]2(O)C(O)=C3C(=O)c4c(O)cccc4[C@@](C)(O)[C@H]3C[C@@H]12 [Tetracycline hydrochloride],-0.508,0.0873,-0.872,-0.867,-0.521,-0.698
Nc1ccc(S(=O)(=O)Nc2ccc(Cl)nn2)cc1 [Sulfachloropyridazine],-0.463,-0.899,-0.227,-0.78,-0.494,-0.56
CCOC(=O)[C@H](CCc1ccccc1)N[C@@H](C)C(=O)N1Cc2ccccc2C[C@H]1C(=O)O [Quinapril HCl],-0.508,-0.151,-0.267,-0.543,-0.453,-0.577
NS(=O)(=O)c1cc2c(cc1Cl)N=C(CSCc1ccccc1)NS2(=O)=O [Benzthiazide],-0.596,-0.997,-0.0125,-0.328,-0.513,-0.593

Structure (SMILES),LBPA endosome anti-LBPA integrated intensity (z-score) (A431 [1]),LBPA endosome anti-LBPA integrated intensity (z-score) (HeLa MZ [2]),whole-cell filipin (z-score) (A431 [3]),whole-cell filipin (z-score) (HeLa MZ [4]),filipin (z-score) (A431 [5]),filipin (z-score) (HeLa MZ [6])
OCCN1CCN(CCCN2c3ccccc3Sc3ccc(C(F)(F)F)cc32)CC1 [Fluphenazine dihydrochloride],2.14,0.746,-0.522,0.27,2.23,3.52
Cc1c(Cl)cccc1Nc1ncccc1C(=O)O [Clonixin Lysinate],-0.476,-1.1,-0.0028,-0.353,-0.486,-0.62
COc1nc(C)nc(Cl)c1NC1=NCCN1 [Moxonidine],-0.127,0.511,-0.0575,-0.203,-0.176,-0.384
C[C@H]1C[C@H]2[C@@H]3CCC4=CC(=O)C=C[C@]4(C)[C@@]3(F)[C@@H](O)C[C@]2(C)[C@@]1(O)C(=O)CO [Betamethasone],-0.442,-0.354,-0.547,-0.354,-0.536,-0.463
Cc1cc(C)nc(NS(=O)(=O)c2ccc(N)cc2)n1 [Sulfamethazine sodium salt],-0.34,0.511,0.128,-0.158,-0.422,-0.588
COc1ccc(C(Cl)=C(c2ccc(OC)cc2)c2ccc(OC)cc2)cc1 [Chlorotrianisene],-0.163,-0.13,0.392,-0.127,-0.183,-0.174
NCCNCCNCCNCCN [Tetraethylenepentamine pentahydrochloride],-0.276,-0.00928,0.0109,0.146,-0.392,-0.197
CO[C@@H]1[C@@H](O[C@@H]2O[C@H](C)[C@@H](O[C@H]3C[C@@](C)(O)[C@@H](OC(=O)CC(C)C)[C@H](C)O3)[C@H](N(C)C)[C@H]2O)[C@@H](CC=O)C[C@@H](C)[C@@H](O)/C=C/C=C/C[C@@H](C)OC(=O)C[C@H]1OC(C)=O [Josamycin],0.115,-0.222,-0.459,-0.645,-0.106,-0.348
COc1ccc2c3c1O[C@H]1C[C@@H](O)C=C[C@@]31CCN(C)C2 [Galanthamine hydrobromide],-0.594,-0.476,-0.752,-0.607,-0.584,-0.496
CN(C)CCCOc1nn(Cc2ccccc2)c2ccccc12 [Benzydamine hydrochloride],1.07,2.25,1.71,-0.196,1.63,0.942
CCN(CC)CCOC(=O)c1ccc(N)cc1 [Procaine hydrochloride],-0.324,0.381,-1.04,-0.86,-0.492,-0.418
CNS(=O)(=O)Cc1ccc2[nH]cc(CCN(C)C)c2c1 [Sumatriptan succinate],-0.406,0.265,-0.574,-0.339,-0.423,-0.484
CCOC(=O)[C@H](CCc1ccccc1)N[C@H]1CCc2ccccc2N(CC(=O)O)C1=O [Benazepril HCl],-0.544,-0.517,-0.676,-0.703,-0.597,-0.712
Cc1ccccc1N1C(=O)c2cc(S(N)(=O)=O)c(Cl)cc2NC1C (stereo not drawn) [Metolazone],-0.495,-0.0744,-0.881,0.441,-0.436,-0.348
"OCC(O)CN1CCN(c2ccccc2)CC1 (racemic) [Dropropizine (R,S)]",-0.485,-0.821,-0.651,-0.914,-0.515,-0.59
CC[C@H](c1ccc(O)cc1)[C@@H](CC)c1ccc(O)cc1 [Hexestrol],-0.48,-0.198,-0.492,-0.508,-0.435,-0.383
OCCN1CCN(CCCN2c3ccccc3Sc3ccc(Cl)cc32)CC1 [Perphenazine],3.24,0.966,-0.472,-0.434,2.14,2.73
CC(=O)OCC(=O)[C@@]12OC(C)(C)O[C@@H]1C[C@H]1[C@@H]3C[C@H](F)C4=CC(=O)C=C[C@]4(C)[C@@]3(F)[C@@H](O)C[C@@]12C [Fluocinonide],-0.115,-0.842,-0.144,-0.284,-0.311,-0.49
COc1cc(NS(=O)(=O)c2ccc(N)cc2)nc(OC)n1 [Sulfadimethoxine],-0.522,-0.857,-0.62,0.132,-0.482,-0.404
C[C@@H]1CCC[C@H](C)N1NC(=O)c1ccc(Cl)c(S(N)(=O)=O)c1 [Clopamide],-0.569,-1.24,-0.626,-0.712,-0.503,-0.648
COc1ccc(NS(=O)(=O)c2ccc(N)cc2)nn1 [Sulfamethoxypyridazine],-0.55,-1.31,-0.449,-0.237,-0.455,-0.522
N#Cc1ccc(C2CCCc3cncn32)cc1 (stereo not drawn) [Fadrozole hydrochloride],-0.639,-1.49,-1.18,-0.874,-0.538,-0.502
COc1cc(-c2ccc(=O)[nH]n2)ccc1OC(F)F [Zardaverine],-0.319,0.0365,0.286,0.356,-0.298,-0.332
Clc1ccc(C(Cn2ccnc2)OCc2ccsc2Cl)c(Cl)c1 (stereo not drawn) [Tioconazole],-0.225,0.542,-0.125,-0.75,-0.053,-0.127
